This is an account of results in PubChem BioAssay (NCATS).

Inconclusive results are not listed. Active and inactive are the calls of the source. The call rests on the fitted dose curve; in most records, active means well fitted inhibition curve with a large enough effect; inconclusive means small, poorly fitted or top-dose-only effect; inactive means no such curve, though single readings can be large or run the other way.

The nature of this assay: qHTS assay for measurement of the activity of small molecule inhibitors on Zika virus induced Caspase-3 activity in human iPSC derived neural progenitor cells (hNPCs) (AID 1224857). Further: nearly all actives have a fitted effect of over 65% in size. To be noted: hNPCs ZIKV-induced caspase-3/7, Caspase-Glo luminescence, 6 h; series mostly up to 45.7 µM; activity change, negative = inhibition: at the top concentration. The source says: National Center for Advancing Translational Sciences [NCATS]
Johns Hopkins University School of Medicine
Increase in the Caspase-3 activity indicates an activation of apoptosis cell death pathway caused by Zika virus infection in certain types of neuronal cells including human neural progenitor cells (hNPCs), astrocytes, and astrocytoma cell line (SNB-19). This cell-based caspase-3 activity assay measures the increased caspase-3 activity in the human iPSC derived neural progenitor cells (hNPCs) after a 6-hour Zika virus infection with a luminescence readout. A decrease in the luminescence signal in this assay by small molecule treatment indicates an inhibitory effect of that small molecule on the Zika virus induced caspase-3 activity that may correlate with its effect on reduction of Zika virus caused cell death.
The medium for hNPCs consists of DMEM/F12, N2 supplement (ThermoFisher, Cat.# 17502048), NEAA (ThermoFisher, Cat. # 11140050), 2 ug/ml heparin, 2 uM cyclopamine, and B27 (ThermoFisher, Cat. # 17504044). A Caspase-Glo 3/7 assay kit (catalog number G8092; Promega, Madison, WI) was used to detect caspase-3 activity induced by Zika virus infection in human cells. The reagent mixture was reconstituted as described in the protocol from the manufacturer. Polystyrene tissue culture treated and PDL coated white plates were obtained from Greiner Bio-One (Monroe, NC). Cells were seeded in 384- or 1536-well assay plates and cultured at 37 C with 5% CO2 for 16 to 20 hours. The typical cell seeding density in the 1536-well plate assay is 350 cells/well in 3 ul medium for hNPCs in tissue culture treated plates. Compounds were added to cells and incubated for one hour before addition of ZIKV solution to cells (2 FFU/cell). After incubation at 37 C with 5% CO2 for 6 hours, the reagent mixture of Caspase-Glo 3/7 assay kit was added to each well, followed by incubation at room temperature for 30 minutes. The luminescence intensity of the assay plates was measured using a ViewLux plate reader (PerkinElmer). Data were normalized by using the cell-containing wells without ZIKV as a negative control (0% induction of caspase 3/7 activity) and wells containing ZIKV infected cells (Caspase-3 activity induced) as a positive control (100% induction of caspase 3 activity). The percentage inhibitions of the increased Caspase-3 activity by small molecule inhibitors were then calculated.
With `O=C(OCC(O)CO)c1ccccc1Nc1ccnc2cc(Cl)ccc12` (stereo not given), the “activity change, negative = inhibition” value was -4.73% (inactive). Turning to `CN(C(=O)CN(CCO)CC(=O)N(C)C(C)(C)Cc1ccccc1)C(C)(C)Cc1ccccc1`, the “activity change, negative = inhibition” value is 6.21% (inactive). The value for `C[C@]12CC[C@@H]3c4ccc(O)cc4CC[C@H]3[C@@H]1C[C@@H](O)[C@@H]2O` was 3.98% (inactive); that for `CC1(C)O[C@@H]2C[C@H]3[C@@H]4CCC5=CC(=O)CC[C@]5(C)[C@@]4(F)[C@@H](O)C[C@]3(C)[C@]2(C(=O)CCl)O1` was 9.43% (inactive). The value for `O=C1CCC(c2ccc(-n3ccnc3)cc2)=NN1` was -19.5% (inactive).

As to `O=C1OCCN1/N=C/c1ccc([N+](=O)[O-])o1`, the “activity change, negative = inhibition” value was -12.2% (inactive).

For the compound `CC(=O)Nc1c(I)cc(I)c(C(=O)O)c1I`, the “activity change, negative = inhibition” value was -4.23% (inactive).

With `CCCn1c(=O)[nH]c(=O)c2[nH]cnc21`, the “activity change, negative = inhibition” value is -5.47% (inactive).

With `CC(C)(CO)[C@@H](O)C(=O)NCCCO`, the “activity change, negative = inhibition” value was -2.77% (inactive).

As for `Cc1c(C(C)C)c(=O)n(-c2ccccc2)n1C`, the “activity change, negative = inhibition” value was 5.97% (inactive). The value for `CN=C(NC#N)NCCSCc1csc(N=C(N)N)n1` was 14.7% (inactive); that for `CCN(CC)CCNC(=O)COc1ccc(Cl)cc1` was 4.42% (inactive).

Regarding `CC[C@H](C)C(=O)O[C@H]1CCC=C2C=C[C@H](C)[C@H](CC[C@@H]3C[C@@H](O)CC(=O)O3)[C@H]21`, the “activity change, negative = inhibition” value was 15.4% (inactive).

As for `CC1=C(C(=O)O)N2C(=O)[C@@H](NC(=O)[C@H](N)c3ccc(O)cc3)[C@H]2SC1`, the “activity change, negative = inhibition” value is 1.64% (inactive).

For the compound `CC(=O)OCC(=O)[C@@]12N=C(C)O[C@@H]1C[C@H]1[C@@H]3CCC4=CC(=O)C=C[C@]4(C)[C@H]3[C@@H](O)C[C@@]12C`, the “activity change, negative = inhibition” value was -8.21% (inactive).

As for `COc1c2occc2c(OC)c2c(=O)cc(C)oc12`, the “activity change, negative = inhibition” value was 8.67% (inactive). As for `Cc1onc(-c2c(Cl)cccc2Cl)c1C(=O)N[C@@H]1C(=O)N2[C@@H]1SC(C)(C)[C@@H]2C(=O)O`, the figure is 16% (inactive); as for `CCN1CCC[C@H]1CNC(=O)c1c(OC)ccc(Br)c1OC`, 6.3% (inactive). The value for `COc1cc(NS(C)(=O)=O)ccc1Nc1c2ccccc2nc2ccccc12` was 422% (inactive); that for `NCCC(O)(P(=O)(O)O)P(=O)(O)O` was -17.1% (inactive). As for `CCC(C(=O)OCCN(CC)CC)c1ccccc1` (stereo not given), the figure is -2.48% (inactive). In the case of `C[C@@H](CN(C)C)CN1c2ccccc2Sc2ccccc21`, the “activity change, negative = inhibition” value was -5.59% (inactive). As for `CC(=O)N/N=C/c1ccc([N+](=O)[O-])o1`, the figure is -8.84% (inactive).

Take `CCOc1ccc(NC(=O)CC(C)O)cc1` (stereo not given): the “activity change, negative = inhibition” value is -0.012% (inactive). As for `CC(=O)CC(c1ccc([N+](=O)[O-])cc1)c1c(O)c2ccccc2oc1=O` (stereo not given), the figure is 8.13% (inactive). As for `CCN(CC)C(=O)N1CCN(C)CC1`, the figure is -0.192% (inactive); as for `COc1cccc2c1C(=O)c1c(O)c3c(c(O)c1C2=O)C[C@@](O)(C(C)=O)C[C@@H]3O[C@H]1C[C@H](N)[C@H](O)[C@H](C)O1`, 59.3% (inactive); as for `CC(C)(C)CC(C)(C)c1ccc(OCCOCC[N+](C)(C)Cc2ccccc2)cc1`, -9.55% (inactive). As for `CCCCC(=O)O[C@]1(C(=O)CO)CC[C@H]2[C@@H]3CCC4=CC(=O)CC[C@]4(C)[C@H]3[C@@H](O)C[C@@]21C`, the figure is 57.6% (inactive); as for `CN(C)/N=N/c1nc[nH]c1C(N)=O`, -5.49% (inactive); as for `CC1=C(C(=O)OC(C)C)C(c2cccc([N+](=O)[O-])c2)C(C(=O)OC2CN(C(c3ccccc3)c3ccccc3)C2)=C(N)N1` (stereo not given), 281% (inactive). Turning to `O=C1OC2(c3ccc(O)cc3Oc3cc(O)ccc32)c2ccccc21`, the “activity change, negative = inhibition” value was -28.1% (inactive). Turning to `c1ccc(-c2ccc(C(c3ccccc3)n3ccnc3)cc2)cc1` (stereo not given), the “activity change, negative = inhibition” value was 8.41% (inactive).

As to `COc1cc(OC)cc(OC)c1`, the “activity change, negative = inhibition” value was -23.3% (inactive). As for `CN1CCCC(CC2c3ccccc3Sc3ccccc32)C1` (stereo not given), the figure is 6.29% (inactive); as for `OC[C@H]1O[C@H](O[C@]2(CCl)O[C@H](CCl)[C@@H](O)[C@@H]2O)[C@H](O)[C@@H](O)[C@H]1Cl`, -1.08% (inactive); as for `COc1ccc(OC)c(C(O)CNC(=O)CN)c1` (stereo not given), 26.2% (inactive).

In the case of `Cc1cccn2c(=O)c(-c3nnn[nH]3)cnc12`, the “activity change, negative = inhibition” value was -1.83% [at 20.5 µM] (inactive). The value for `CC(=O)OCC(=O)[C@@]1(OC(C)=O)[C@@H](C)C[C@H]2[C@@H]3C[C@H](F)C4=CC(=O)C=C[C@]4(C)[C@@]3(F)[C@@H](O)C[C@@]21C` was 12% (inactive); that for `CN=C(NC#N)Nc1ccc(C2=NNC(=O)CC2C)cc1` (stereo not given) was 8.46% (inactive).
